This passage reports growth results from PubChem BioAssay (NCI).

About 83,000 compounds went through this panel and 20% of them were active in at least one assay; those are over-represented in the sample as a whole.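 In brief: 96-well plates, 48 h treatment, single concentration, percent growth endpoint.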 Unmarked numbers belong to inactive results. Activity calls are given as the source filed them. The calls were made as follows: active = growth percent below 10; inactive = the rest.

The subject of the assay is MDA-MB-468 breast. Put plainly: NCI-60 one-dose screen, 48 h (100 = growth as untreated, 0 = no growth, -100 = all killed). The note with it: 10 µM unless noted.
Regarding `Cc1c(O)ccc(SC#N)c1C`, the growth is 112%.
As to `CC(C)OC(=O)c1ccc2[nH]c(O)c(C(=Nc3ccc(N(C)C(=O)CN4CCN(C)CC4)cc3)c3ccccc3)c2c1`, the growth was -91% (active).
The result for `Cc1c(C(=O)/C=C/c2csc3ccccc23)[n+](=O)c2ccccc2n1[O-]` reads -16.5% (active); that for `CC(C)=CCC[C@@H](C)[C@H]1CC[C@@]2(C)C3=C(CC[C@]12C)[C@@]1(C)CC[C@H](O)C(C)(C)[C@@H]1CC3`, 102%; that for `CCCCCCCCCCCCCCCCNC(=O)Nc1ccc(C)c(NC(=O)NCCCCCCCCCCCCCCCC)c1`, 101%.
`C=COC(=O)CCOCC(CC)CCCC` (stereo not given): the growth was 104%.
As for `O=C(NNC(=S)Nc1ccccc1)c1ccccn1`, the growth is 51.2%.
The result for `O=C1CCN2C(=O)Nc3ccccc3C2C1` (stereo not given) reads 109%.
The result for `CCOCc1cc(C(C)(C)C)ccc1O` reads 94.3%; that for `O=C(Nc1ccc(F)cc1)c1cc2cc(Nc3nc(-c4ccccc4)nc4ccccc34)ccc2oc1=O`, 111%; that for `C=C1CCC2C3(C)COC(C)(C)OC3CCC2(C)C1C/C=C1/C(=O)OCC1Oc1ccccc1OC` (stereo not given), 60.6%.
`CCN(CC)CCn1nc2c3c(cccc3c1=O)-c1ccccc1-2`: the growth was 25.9%.
The result for `CCNC(=O)Oc1ccc(/C(=C(\C)c2ccc(Cl)cc2)c2ccc(OCCN3CCCCC3)cc2)cc1` reads 56.5%; that for `Nc1[nH]nc(Nc2ccccc2)c1-c1nc2ccccc2s1`, 17.5%; that for `CC(O)CCNC(c1ccccc1)C(O)c1ccccc1` (stereo not given), 116%.
The result for `Cc1nc2cc(Nc3nc(Nc4ccc(F)cc4)nc(-c4cccs4)n3)ccc2n1Cc1ccccc1` reads 33.2%; that for `COc1ccc(/C=C2\CCCC3=C2N=C2SC(C)=NN2C3c2ccc(OC)c(OC)c2)cc1OC` (stereo not given), 12.1%; that for `O=C(CSC1CCc2ccccc21)N/N=C/c1ccccc1O` (stereo not given), 33.9%.
The result for `O=C1/C(=C/c2ccccc2[N+](=O)[O-])Oc2ccc(O)cc21` reads 20.3%; that for `CCCCN(CCCC)C(=O)[C@H](CC)[C@@H]1CC[C@@H](C)[C@@H]([C@H](C)[C@@H](O)[C@@H](C)C(=O)[C@H](CC)C2O[C@]3(C=CC(=O)[C@]4(CC[C@@](C)([C@H]5CC[C@](O)(CC)[C@H](C)O5)O4)O3)[C@H](C)C[C@@H]2C)O1` (stereo not given in full), -11.5% (active); that for `CNC(=O)c1cc(Oc2ccc(NC(=O)c3[nH]c(SC)nc3-c3ccc(F)cc3)cc2)ccn1`, 70.9%.
Turning to `COC1=C(OC)C(=O)C=CC1=O`, the growth was 105%.
As to `NS(=O)(=O)Oc1cccc(-c2nc3sccn3c2-c2ccccc2)c1`, the growth is 18.6%.
Take `COC(=O)c1nc(-c2ccc(C)cc2)oc1S(=O)(=O)c1ccc(Cl)cc1`: the growth is 101%.
The result for `Cc1cnc(Nc2ccc(OCCN3CCCC3)cc2)nc1Nc1cccc(S(=O)(=O)NC(C)(C)C)c1` reads -16.6% (active).
The result for `CCCCCCCCCCCCOC(=N)N(C)C` reads 104%; that for `O=C1Nc2ccccc2/C1=C/c1nc2ccccc2c(=O)[nH]1`, 93%; that for `CCNC(=S)NNC(=O)c1cc2ccc1CCc1ccc(cc1)CC2`, 106%.
The result for `CCOC(=O)c1cnc2c(N=Nc3ccc(OC)cc3)c(N)nn2c1N` reads 116%.
As to `Cc1ccc(-c2nc3nc(-c4ccc(Br)cc4)nc(N4CCCNCC4)c3o2)cc1`, the growth is -65% (active).
With `COc1cc2c(cc1OC)-c1cc(OC)c(OC)cc1C(CN(C)C)C2` (stereo not given), the growth was 66.4% [100 µM].
The result for `COc1ccc(Cn2c(Br)c3c(c2Br)-c2nc(N)sc2CC3)cc1` reads -5.61% (active).
The result for `COc1ccc2c(c1)CCc1[nH]nc(-c3cc(OC)c(OC)c(OC)c3)c1-2` reads -4.62% (active).
The result for `NNCCc1ccc(NC(=O)CCCc2ccc(/C=C/C(=O)NO)cc2)cc1` reads 18%.
On to `Nc1ncc(-c2ccc3ncnc(N4CCc5cc(F)c(Cl)cc54)c3c2)cc1CO`, for which the growth is -39.8% (active).
The result for `O=C1NN(C(=O)c2ccc(Cl)cc2)C(c2ccccc2)=N/C1=C\c1ccc(F)cc1` reads 67.9%; that for `O=C1C(Cl)=C(N/N=c2/[nH][nH]/c(=N/NC3=C(Cl)C(=O)c4ccccc4C3=O)c3ccccc23)C(=O)c2ccccc21`, 62.9%.
The result for `COc1ccc(C2=C(c3cc(OC)c(OC)c(OC)c3)C(=O)CC2)cc1` reads 4.52% (active); that for `Cc1cccc(C)c1NC(=O)Nc1ccccc1`, 77.6%.
The result for `Cc1ccc(-c2c3c(N)nc(-c4cccnc4)nc3nc3c2c(C)nn3-c2ccccc2)cc1` reads 74.6%.
